Results published in PubChem BioAssay AID2358 (The Scripps Research Institute Molecular Screening Center, 2010).
The campaign covered roughly 1,900 compounds. About 1,000 (53%) were called active.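 The calls were made as follows: active = mean PP1 inhibition above a set limit taken from the earlier primary screen (cut at about 15% in these data); inactive = the rest.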 The set was probably picked from earlier hits. A selection follows.

These compounds were tested against Serine/threonine-protein phosphatase PP1-alpha catalytic subunit (Homo sapiens) (UniProt P62136) (assay: PP1 phosphatase inhibitors, confirmation, biochemical, fluorescence, OMFP substrate, triplicate (AID 2358)). Details: purified PP1alpha, at 6.7 µM, stronger effect = higher value.
Chain of Serine/threonine-protein phosphatase PP1-alpha catalytic subunit (Homo sapiens) (P62136 whole entry, looked up): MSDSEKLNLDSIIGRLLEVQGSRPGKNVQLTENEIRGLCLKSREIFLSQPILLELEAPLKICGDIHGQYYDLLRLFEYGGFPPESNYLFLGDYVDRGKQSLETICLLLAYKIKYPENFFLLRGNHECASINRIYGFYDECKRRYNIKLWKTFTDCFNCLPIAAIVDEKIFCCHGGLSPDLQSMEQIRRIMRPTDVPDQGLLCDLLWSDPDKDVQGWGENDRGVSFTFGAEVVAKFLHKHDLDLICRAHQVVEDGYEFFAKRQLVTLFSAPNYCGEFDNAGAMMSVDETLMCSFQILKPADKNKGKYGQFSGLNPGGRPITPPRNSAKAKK

SMILES | inhibition
Cc1ccc(-c2cc(C(=O)N/N=C/C=C/c3ccco3)c3ccccc3n2)cc1C | 9.2% (inactive)
Cc1ccc(N2C(=O)C3N=NN(CC(=O)N4N=C(c5cccc6ccccc56)CC4c4ccccc4)C3C2=O)cc1 (stereo not given) | 12.9% (inactive)
COc1ccccc1NC(=O)CSc1nc2sc3c(c2c(=O)n1-c1ccccc1)CCN(C)C3 | 10.6% (inactive)
CCCOc1ccc(C2C(C(=O)c3ccc(C)o3)=C(O)C(=O)N2CCCn2ccnc2)cc1 (stereo not given) | 37.2% (active)
Oc1c(CN2CCN(c3ccc(F)cc3)CC2)cc(Cl)c2cccnc12 | 39.1% (active)
Cc1ccc(-c2cc(C(=O)Nc3nn[nH]n3)c3ccccc3n2)c(C)c1 | 0.22% (inactive)
C=C1c2c(Cl)ccc(O)c2C(O)=C2C(=O)[C@]3(O)C(O)=C(C(N)=O)C(=O)[C@@H](N(C)C)[C@@H]3[C@@H](O)C12 (stereo not given in full) | 7.26% (inactive)
C=CCn1c(=NC(=O)c2ccc(S(=O)(=O)N3CCCC3)cc2)sc2cc(NC(C)=O)ccc21 | 23.1% (active)
O=C(Nc1nc(-c2ccco2)c(-c2ccco2)s1)c1ccco1 | 2.84% (inactive)
COc1ccccc1/C=N\Nc1cc(C)nc(-n2nc(C)cc2C)n1 | 44.3% (active)
Cc1cc(Nc2ccccc2)n(C(=O)c2ccc(N)cc2)n1 | 2.75% (inactive)
CC1CCCCN1S(=O)(=O)c1ccc(C(=O)Nc2nnc(-c3cccs3)o2)cc1 (stereo not given) | 23.2% (active)
COc1ccc(NC(=O)C2C3CCC(O3)C2C(=O)O)cc1OC (stereo not given) | 18.6% (active)
O=C1C2N=NN(CC(=O)N3N=C(c4cccc5ccccc45)CC3c3ccccc3)C2C(=O)N1c1ccccc1 (stereo not given) | 24.2% (active)
OCCCN1c2ccccc2Nc2nnc(-c3ccccc3)cc21 | 27.3% (active)
C#CCOCCOCCOCCNc1nc(N2CCN(C(=O)CCCCCCCCCCNC(=O)Cn3cc(CCCCCN)nn3)CC2)nc(N2CCN(C(=O)CCCCCCCCCCNC(=O)[C@H](CO)n3cc(CCCSC)nn3)CC2)n1 | 50.9% (active)
CCCc1ccc(OCC(=O)NNC(=S)NC(=O)c2ccco2)cc1 | 14.1% (inactive)
O=C(/C=C/c1ccc(F)cc1)NC(=S)NNC(=O)c1cccnc1 | 14.7% (inactive)
COc1ccc(-c2nn(-c3ccccc3)cc2/C=C2/SC(=S)N(CCCC(=O)O)C2=O)c(C)c1 | 29.4% (active)
CS(=O)(=O)c1ccc2c(c1)SC1=NC(=O)/C(=C/c3ccco3)C(=N)N12 | 7.76% (inactive)
O=[N+]([O-])/C=C/c1ccc2c(ccn2Cc2ccccc2)c1 | 13.8% (inactive)
C/C(=N\c1nc2ccccc2n1C)c1cc(Cl)ccc1O | -7.49% (inactive)
Cc1ccc(S(=O)(=O)N2[C@@H](c3cccc(Cl)c3)C(C(=O)O)=CC[C@H]2c2ccc(Cl)c(Cl)c2)cc1 | 18.2% (active)

SMILES | inhibition
NC(N)=N/N=C/c1ccc(OCc2ccc(Cl)cc2Cl)cc1 | 17.3% (active)
Cc1ccc(-n2nc3ccc(NC(=O)/C=C/c4ccco4)cc3n2)cc1C | 14.7% (inactive)
Cc1nc(/N=C(\N)NC(=O)NC2CCCCC2)nc2ccccc12 | 26.9% (active)
O=C1c2cccc(OCC(=O)N3N=C(c4cccs4)CC3c3ccc(F)cc3)c2CCN1Cc1ccccc1 (stereo not given) | 13.1% (inactive)
c1ccc(-c2nccc(-c3ccc(-n4cnc5ccccc54)cc3)n2)nc1 | 65.5% (active)
O=C(N=C1SC2CS(=O)(=O)CC2N1c1cc(Cl)ccc1Cl)C1CC1 (stereo not given) | -1.43% (inactive)
CN1CCN(CCCNC(=O)c2ccc(/C=C3\Oc4ccccc4N(Cc4ccc(Cl)cc4)C3=O)cc2)CC1 | 6.35% (inactive)
COCCN(CCOC)S(=O)(=O)c1ccc(C(=O)Nc2nc3c(s2)CCc2ccccc2-3)cc1 | 34.5% (active)
Oc1ccc(C2Nc3cccc4cccc(c34)N2)cc1 | 0.4% (inactive)
C#CCOCCOCCOCCNc1nc(N2CCN(C(=O)CCCCCCCCCCNC(=O)[C@H]([C@@H](C)CC)n3cc(CCCCN=C(N)N)nn3)CC2)nc(N2CCN(C(=O)CCCCCCCCCCNC(=O)[C@H](CO)n3cc(CCCSC)nn3)CC2)n1 | 42.5% (active)
CSc1ccc(/C=N\NC(=O)COc2ccc(Cl)cc2Br)cc1 | -1.13% (inactive)
OCCNc1nc(Nc2ccc(Cl)c(Cl)c2)nc2ccccc12 | -0.84% (inactive)
Cc1ccccc1S(=O)(=O)N1[C@@H](c2cccc(Cl)c2)C(C(=O)O)=CC[C@H]1c1ccc(Cl)cc1 | 15.6% (active)
N=c1n(Cc2ccc(Cl)cc2)c2ccccc2n1CC(O)c1ccco1 (stereo not given) | -2.68% (inactive)
COCCCNC(=O)C1CC(=O)N(c2ccc(C)cc2)C1 (stereo not given) | -1.39% (inactive)
Clc1ccc(-n2nnnc2-c2cnc(-c3ccccn3)nc2-c2cccs2)cc1 | 64.5% (active)
Cc1ccc(Cn2nnc3c(=O)[nH]c(C4CCN(S(=O)(=O)/C=C/c5ccccc5)CC4)nc32)cc1 | 20.5% (active)
O=C(CSc1nnc(C2CC2)n1Cc1ccccc1)Nc1cccnc1Cl | -0.54% (inactive)
C=CCN(CC=C)S(=O)(=O)c1ccc(C(=O)Nc2nc3c(s2)CCc2ccccc2-3)cc1 | 27.9% (active)
Oc1c(C(c2ccccn2)N2CCOCC2)ccc2cccnc12 (stereo not given) | 69.3% (active)
CCn1c(SCC(=O)Nc2cc(C)ccc2C)nnc1-c1cnccn1 | -2.85% (inactive)
CC(=O)c1ccc(N2CCN(S(=O)(=O)c3ccc4c(c3)CC(=O)N4C)CC2)cc1 | 7.42% (inactive)
CCC(=C/c1sc2ccc3ccccc3c2[n+]1C)/C=C1\Sc2ccc3ccccc3c2N1C | 62.5% (active)

SMILES | inhibition
COC(=O)Cc1cc(=O)n(-c2nc3ccccc3s2)[nH]1 | 0.62% (inactive)
CC(C)OC(=O)c1cc(NC(=O)C2C3CCC(O3)C2C(=O)O)cc(C(=O)OC(C)C)c1 (stereo not given) | 5% (inactive)
CCCCCCCCCCOC(=O)Cn1c(COc2cccc(OC)c2)[n+](C)c2ccccc21 | 8.62% (inactive)
CCNS(=O)(=O)c1ccc(NC(=O)Nc2cccc(C(F)(F)F)c2)cc1 | 4.33% (inactive)
O=[N+]([O-])c1ccccc1/C=N/n1c(COc2ccccc2)n[nH]c1=S | -1.61% (inactive)
Cc1ccc(OCC(=O)Nc2ccc(-c3nnc(-c4ccco4)o3)cc2)cc1 | 25.6% (active)
Cc1ccc(CSCC2Nc3ccc(C(=O)N4CCN(c5ccc(F)cc5)CC4)cc3NC2=O)cc1 (stereo not given) | 22.6% (active)
CN(C(=O)CN(CCO)CC(=O)N(C)C(C)(C)Cc1ccccc1)C(C)(C)Cc1ccccc1 | -9.33% (inactive)
Cc1ccc2nc(N3C(=O)C(O)=C(C(=O)c4ccco4)C3c3cccc(O)c3)sc2c1 (stereo not given) | 20.8% (active)
Oc1c(Cl)cc(Cl)c(Cl)c1Cc1c(O)c(Cl)cc(Cl)c1Cl | 22.2% (active)
Cc1cccc(OCC(O)Cn2c(=N)n(CCN3CCOCC3)c3ccccc32)c1 (stereo not given) | -3.3% (inactive)
C#CCOCCOCCOCCNc1nc(N2CCN(C(=O)CCCCCCCCCCNC(=O)[C@H](CCCCN)n3cc(C)nn3)CC2)nc(N2CCN(C(=O)CCCCCCCCCCNC(=O)[C@H](CO)n3cc(CCCSC)nn3)CC2)n1 | 41.8% (active)
O=C(N/N=C/c1cc([N+](=O)[O-])ccc1O)/C(=C\c1cccs1)NC(=O)c1ccccc1 | 30.9% (active)
COc1ccc(C2C(C(C)=O)=C(O)C(=O)N2CCc2c[nH]c3ccccc23)cc1 (stereo not given) | 11.8% (inactive)
CC(C)(C)Nc1nc(-c2ccccn2)nc2ccccc12 | 7.11% (inactive)
Cc1ccc2cc(CCNC(=O)c3c(-c4ccccc4Cl)noc3C)c(=O)[nH]c2c1 | -1.41% (inactive)
Cc1ccc(NS(=O)(=O)c2ccc(N/N=C/c3ccccc3OCC(=O)O)c([N+](=O)[O-])c2)c(C)c1 | 16% (active)
Cc1cc(N2C(=O)C(O)=C(C(=O)c3ccc(C)o3)C2c2ccc(OCc3ccccc3)cc2)no1 (stereo not given) | 32.6% (active)
Cc1ccc(Nc2nc(CSc3nnnn3-c3ccccc3)cc(=O)[nH]2)cc1 | 26% (active)
Nc1ccc2nc3c(=O)[nH]c(=S)[nH]c3nc2c1 | 34% (active)
O=C(Nc1cccc(-c2nc3ccccc3[nH]2)c1)c1ccc(C(=O)Nc2cccc(-c3nc4ccccc4[nH]3)c2)cc1 | 2.51% (inactive)
C/C(CC(O)(/C=N/O)c1ccccc1)=N\O (stereo not given) | -3.06% (inactive)
CCOc1ccc(/C=C/C(=O)OCC(=O)c2ccccc2OC)cc1OC | 0.75% (inactive)

SMILES | inhibition
COc1cccc(/C=N/NC(=O)c2[nH]nc3c2CCc2ccccc2-3)c1O | 36% (active)
O=C(COC(=O)c1ccc(Oc2ccccc2)cc1)Nc1nnc(-c2ccccc2)o1 | 16.8% (active)
O=C(Nc1nnc(-c2ccccc2)o1)c1cc(-c2cccs2)nc2ccccc12 | 28.1% (active)
CCOc1ccc(NC(=O)c2ccc(NC(=O)COC(=O)c3ccc(NC(=O)CC#N)cc3)cc2)cc1 | 47.8% (active)
O=C1C(=O)N(CC2COc3ccccc3O2)c2ccccc21 (stereo not given) | 1.9% (inactive)
COc1ccc(-c2nn(-c3ccccc3)cc2/C=C\C(=O)Nc2ccc(C(=O)O)cc2)cc1 | 11% (inactive)
Cc1cc(-c2csc(N)n2)c(C)n1-c1ccccc1 | 10.2% (inactive)
Cc1ccc(C)c(Cn2nnc3c(=O)[nH]c(C(=O)Nc4ccc(F)cc4)nc32)c1 | 20.8% (active)
CCCCCCCCCCOC(=O)Cn1c(COc2ccc(C)cc2)[n+](C)c2ccccc21 | 12.8% (inactive)
C=CCn1c(=S)[nH]c2scc(-c3ccco3)c2c1=O | 7.08% (inactive)
COc1cnc(-c2ccccn2)nc1Oc1ccc(C(C)(C)C)cc1 | 32.3% (active)
Cc1ccc(-c2nn(-c3ccccc3)cc2/C=C2\SC(=S)N(CCCCCC(=O)O)C2=O)o1 | 19.6% (active)
CN(C(=O)COC(=O)c1cc(-c2ccco2)nc2ccccc12)C1CCS(=O)(=O)C1 (stereo not given) | 20.3% (active)
Cc1nc2c(C(=O)NCc3ccc4c(c3)OCO4)c[nH]n2c(=O)c1Cc1ccccc1F | 32.2% (active)
CCCCn1c(SCc2ncc(-c3ccccc3)o2)nc2cc(S(N)(=O)=O)ccc21 | 11% (inactive)
Cc1cc(N/N=C\c2ccc(Br)cc2)nc(-n2nc(C)cc2C)n1 | 21.7% (active)
N#Cc1c(-c2ccccc2)nc(SCc2cccc(C(F)(F)F)c2)[nH]c1=O | 14.1% (inactive)
Cc1ccc(NC(=O)COc2ccc(/C=C3/NC(=O)NC3=O)cc2)cc1 | 16.6% (active)
Clc1ccc2c(c1)C1=C(C(c3ccncc3)O2)C(c2ccc(Br)cc2)n2ncnc2N1 (stereo not given) | 18.4% (active)
COc1cc(C2C(C(=O)c3ccc(C)o3)=C(O)C(=O)N2CCc2ccccc2)ccc1O (stereo not given) | 27.1% (active)
O=C(Nc1ccc(S(=O)(=O)Nc2nccs2)cc1)c1cc(-c2ccncc2)nc2ccccc12 | 12.1% (inactive)
